Test results: PubChem BioAssay (NCI)
About 83,000 compounds went through this panel and 20% of them were active in at least one assay; those are over-represented in the sample as a whole.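 Results are percent growth after 48 hours of single-concentration exposure. 100 means growth as in untreated cells, lower positive values show inhibition; negative values down to -100 show cell death.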 The source made the active and inactive calls. How the source made its calls: active means growth percent below 10; inactive means the rest.

Key:
Assay in all cases: NCI-60 one-dose screen, 48 h (100 = growth as untreated, 0 = no growth, -100 = all killed)
Conditions in all cases: 10 µM unless noted
SK-MEL-2 melanoma = test system: SK-MEL-2 melanoma
EKVX NSCLC = test system: EKVX NSCLC
SN12C renal = test system: SN12C renal
UO-31 renal = test system: UO-31 renal
TK-10 renal = test system: TK-10 renal
ACHN renal = test system: ACHN renal
CAKI-1 renal = test system: CAKI-1 renal
A498 renal = test system: A498 renal
CCRF-CEM leukemia = test system: CCRF-CEM leukemia
MOLT-4 leukemia = test system: MOLT-4 leukemia

Measured: growth

Oc1cc(O)c2c(=S)cc(-c3ccc(Cl)cc3)oc2c1
active: SK-MEL-2 melanoma 4.4%
inactive: EKVX NSCLC 70.2% | SN12C renal 25.5% | UO-31 renal 18% | TK-10 renal 58.9% | ACHN renal 23.6% | CAKI-1 renal 76.5% | A498 renal 59.1% | CCRF-CEM leukemia 15.8% | MOLT-4 leukemia 24.1%

CC(C)(C)n1cc(-c2ccnc(NCCNS(=O)(=O)c3ccccc3)c2)c(-c2cccc(O)c2)n1
inactive: SK-MEL-2 melanoma 68.8% | EKVX NSCLC 63.4% | SN12C renal 71.8% | UO-31 renal 61.3% | TK-10 renal 92% | ACHN renal 67.1% | CAKI-1 renal 63.8% | A498 renal 55.1% | CCRF-CEM leukemia 46.5% | MOLT-4 leukemia 38.2%

Cc1cc2cc3cc(C)c(N(C)C)cc3nc2cc1N(C)C
inactive: EKVX NSCLC 34.6% | SN12C renal 15.3% | UO-31 renal 59.1% | ACHN renal 39.1% | CAKI-1 renal 43.7% | A498 renal 52.8% | CCRF-CEM leukemia 17.3% | MOLT-4 leukemia 29.1%
active: SK-MEL-2 melanoma -31.8% | TK-10 renal -14.6%

COc1ccc(C(=O)COc2ccc(/C=C3\Oc4ccc(Cl)cc4C3=O)cc2)cc1
active: MOLT-4 leukemia -17.8%
inactive: SK-MEL-2 melanoma 71.1% | EKVX NSCLC 86.8% | SN12C renal 103% | UO-31 renal 83.4% | TK-10 renal 105% | ACHN renal 109% | CAKI-1 renal 98.1% | A498 renal 109% | CCRF-CEM leukemia 122%

COC(=O)[C@H](C(C)C)n1c(=O)c2cc(OC)c(OC)cc2c2cnc3[nH]ccc3c21
inactive: SK-MEL-2 melanoma 89.7% | EKVX NSCLC 47.5% | SN12C renal 43.5% | UO-31 renal 22% | TK-10 renal 51.1% | ACHN renal 34% | CAKI-1 renal 30.5% | CCRF-CEM leukemia 39%
active: A498 renal -40.3% | MOLT-4 leukemia 1.15%

O=C1c2c[n+](Cc3ccccc3)ccc2-c2nc3ccccc3c3ccnc1c23
active: SK-MEL-2 melanoma -53.6% | EKVX NSCLC -1.66% | SN12C renal -74.2% | UO-31 renal -21.8% | TK-10 renal -20.2% | ACHN renal -13% | A498 renal -56.1% | CCRF-CEM leukemia -13.1% | MOLT-4 leukemia -17.2%
inactive: CAKI-1 renal 13.8%

COc1cccc(-c2cn3c(ccc4ccccc43)n2)c1
inactive: SK-MEL-2 melanoma 22.1% | EKVX NSCLC 20.8% | SN12C renal 40.2% | UO-31 renal 37.2% | TK-10 renal 88.8% | ACHN renal 40.1% | CAKI-1 renal 32.4% | CCRF-CEM leukemia 26.6% | MOLT-4 leukemia 48.7%
active: A498 renal -3.78%

Cc1ccc2c(c1)n([O-])c1cc(Cl)ccc1[n+]2=O
active: MOLT-4 leukemia -9.08%
inactive: SK-MEL-2 melanoma 92.5% | EKVX NSCLC 94.6% | SN12C renal 100% | UO-31 renal 88.9% | TK-10 renal 130% | ACHN renal 114% | CAKI-1 renal 111% | A498 renal 87.9% | CCRF-CEM leukemia 34.9%

COc1ccc(C2c3ccc4ccccc4c3Oc3ncnc(N)c32)cc1 (stereo not given)
inactive: SK-MEL-2 melanoma 71.9% | EKVX NSCLC 45.9% | SN12C renal 96% | UO-31 renal 55.9% | TK-10 renal 113% | ACHN renal 81.3% | CAKI-1 renal 50% | A498 renal 75.2% | CCRF-CEM leukemia 89.2% | MOLT-4 leukemia 83.4%

O=C(CN1CCN(c2cc3c(cc2F)c(=O)c(C(=O)O)cn3C2CC2)CC1)Nc1cc(=O)[nH]c(=O)[nH]1
inactive: SK-MEL-2 melanoma 107% | EKVX NSCLC 92% | SN12C renal 97.7% | UO-31 renal 79.7% | TK-10 renal 100% | ACHN renal 100% | CAKI-1 renal 95.4% | A498 renal 100% | CCRF-CEM leukemia 109% | MOLT-4 leukemia 102%

CN(C)c1ccc(C2Nc3ccccc3-n3cccc32)cc1 (stereo not given)
inactive: SK-MEL-2 melanoma 118% | EKVX NSCLC 87.8% | SN12C renal 89.5% | UO-31 renal 64.2% | TK-10 renal 55.7% | ACHN renal 86.6% | CAKI-1 renal 83.3% | A498 renal 113% | CCRF-CEM leukemia 109% | MOLT-4 leukemia 104%

CC[C@H](Nc1ncnc(N)c1C(N)=O)c1nc2cccc(NCc3ccc(C(=O)NO)cc3)c2c(=O)n1-c1ccccc1
inactive: SK-MEL-2 melanoma 82.8% | EKVX NSCLC 99.7% | SN12C renal 81.5% | UO-31 renal 71.8% | TK-10 renal 69.9% | ACHN renal 91% | CAKI-1 renal 93.2% | A498 renal 90.8% | CCRF-CEM leukemia 33% | MOLT-4 leukemia 67.8%

NS(=O)(=O)c1ccc(-n2ncc3c(=O)[nH]c(CN4CCN(c5cc6c(cc5F)c(=O)c(C(=O)O)cn6C5CC5)CC4)nc32)cc1
inactive: SK-MEL-2 melanoma 106% | EKVX NSCLC 92.6% | SN12C renal 95% | UO-31 renal 70% | TK-10 renal 119% | ACHN renal 94% | CAKI-1 renal 89.2% | A498 renal 102% | CCRF-CEM leukemia 93.4% | MOLT-4 leukemia 97%

CN(C)c1ccc(/C=C\C2=[N+](C)c3ccccc3C2(C)C)cc1
active: SK-MEL-2 melanoma -3.85% | EKVX NSCLC 8.84% | SN12C renal -1.45% | ACHN renal 4.49%
inactive: UO-31 renal 55% | TK-10 renal 27.8% | CAKI-1 renal 13.4% | A498 renal 48.2% | CCRF-CEM leukemia 14.6% | MOLT-4 leukemia 15.7%

O=C1/C(=C\c2cn(C(=O)c3ccc(Cl)cc3)c3ccccc23)c2ccccc2N1c1c(Cl)cccc1Cl
inactive: SK-MEL-2 melanoma 103% | EKVX NSCLC 97.8% | SN12C renal 89.5% | UO-31 renal 77% | TK-10 renal 119% | ACHN renal 97.6% | CAKI-1 renal 86.4% | A498 renal 103% | CCRF-CEM leukemia 111% | MOLT-4 leukemia 89.6%

CCOC(=O)c1c2c(n3ccc(NC(=O)CCN4CCCCC4)cc13)C(=O)c1ncccc1C2=O
active: ACHN renal -52.5% | CCRF-CEM leukemia -22.9% | MOLT-4 leukemia -25.9%
inactive: SK-MEL-2 melanoma 52.1% | EKVX NSCLC 67.9% | SN12C renal 30.2% | UO-31 renal 10.3% | TK-10 renal 54% | CAKI-1 renal 16.9% | A498 renal 58.5%

CN1CCN(Cc2ccc(NC(=O)c3cncc(C#Cc4cnc(N)c5cccnc45)c3)cc2C(F)(F)F)CC1
active: SK-MEL-2 melanoma -27.1% | UO-31 renal 2.87% | ACHN renal 6.51% | CAKI-1 renal 1.93% | A498 renal -27.5%
inactive: EKVX NSCLC 14.1% | SN12C renal 11.6% | TK-10 renal 50.1% | CCRF-CEM leukemia 16.9% | MOLT-4 leukemia 18.1%

COc1cc(OC)c(/C=C/S(=O)(=O)Cc2ccc(OC)c(N)n2)c(OC)c1
inactive: EKVX NSCLC 37.3% | SN12C renal 24.3% | UO-31 renal 31.9% | TK-10 renal 33.7% | ACHN renal 28.3% | CAKI-1 renal 25.5%
active: SK-MEL-2 melanoma 8.32% | A498 renal -1.72% | CCRF-CEM leukemia 9.98% | MOLT-4 leukemia 2.56%

COc1ccc(-c2cc(=O)[nH]c3c(OC)c4ccccc4c(OC)c23)cc1
active: A498 renal -4.12% | MOLT-4 leukemia 6.7%
inactive: SK-MEL-2 melanoma 27.6% | EKVX NSCLC 26.4% | SN12C renal 43.2% | UO-31 renal 31.3% | TK-10 renal 47.8% | ACHN renal 50.5% | CAKI-1 renal 38.7% | CCRF-CEM leukemia 10.8%

C[C@@H]1CC[C@@H]2[C@@H]1[C@H](OC(=O)/C=C/c1ccccc1)[C@]1(c3ccccc3)C[C@@H](OC(=O)CO)[C@@]2(C)O1
inactive: SK-MEL-2 melanoma 97.7% | EKVX NSCLC 88.4% | SN12C renal 21.8% | TK-10 renal 98.6% | CAKI-1 renal 15.4% | CCRF-CEM leukemia 93% | MOLT-4 leukemia 92.1%
active: UO-31 renal -68.1% | ACHN renal 4.8% | A498 renal -22.3%

O=C(Nc1nc(-c2ccccc2)cc(-c2ccc(Cl)cc2)n1)c1ccncc1
inactive: SK-MEL-2 melanoma 98.8% | EKVX NSCLC 82.3% | SN12C renal 104% | UO-31 renal 70.8% | TK-10 renal 107% | ACHN renal 97.4% | CAKI-1 renal 77.7% | A498 renal 71.5% | CCRF-CEM leukemia 98.3% | MOLT-4 leukemia 93%

O=C(C[C@@H](C(=O)NCc1cccc(C(F)(F)F)c1)N1C(=O)[C@@H](N2C(=O)OC[C@@H]2c2ccccc2)[C@H]1/C=C/c1ccccc1)NC1CCN(Cc2ccccc2)CC1
inactive: SK-MEL-2 melanoma 49.6% | EKVX NSCLC 82.3% | SN12C renal 82.2% | UO-31 renal 64.3% | TK-10 renal 61% | ACHN renal 96.2% | CAKI-1 renal 85.2% | A498 renal 49.8% | CCRF-CEM leukemia 21%
active: MOLT-4 leukemia -5.43%

Oc1c(Cl)cc(Cl)cc1CNc1nccnn1
inactive: SK-MEL-2 melanoma 115% | EKVX NSCLC 94.4% | SN12C renal 90.4% | UO-31 renal 93.5% | TK-10 renal 113% | ACHN renal 99.8% | CAKI-1 renal 89.6% | A498 renal 88.7% | CCRF-CEM leukemia 111% | MOLT-4 leukemia 101%

O=C1c2ccccc2-c2nccc3cc(Cl)nc1c23
inactive: SK-MEL-2 melanoma 22.2% | TK-10 renal 61.1% | CAKI-1 renal 32.9% | A498 renal 90.2% | CCRF-CEM leukemia 19.4% | MOLT-4 leukemia 26%
active: EKVX NSCLC -17.3% | SN12C renal -30.7% | UO-31 renal -18.5% | ACHN renal -46.4%

CC[C@H](Nc1nc(N)nc(C)c1C#N)c1nc2cccc(NCc3ccc(C(=O)NO)cc3)c2c(=O)n1-c1ccccc1
inactive: SK-MEL-2 melanoma 27.8% | EKVX NSCLC 35.6% | SN12C renal 11.4% | CAKI-1 renal 13.2%
active: UO-31 renal 4.77% | TK-10 renal 1.89% | ACHN renal 4.61% | A498 renal -38.6% | CCRF-CEM leukemia 0.318% | MOLT-4 leukemia 0.225%

O=C(/C=C/c1ccc(Cl)cc1)c1ccc(O)c(CN2CCN(c3cc4c(cc3F)c(=O)c(C(=O)O)cn4C3CC3)CC2)c1
inactive: SK-MEL-2 melanoma 68.6% | EKVX NSCLC 62.4% | SN12C renal 26.8% | UO-31 renal 33.4% | TK-10 renal 73.8% | ACHN renal 32.5% | CAKI-1 renal 45.5% | A498 renal 39.9% | CCRF-CEM leukemia 43.9% | MOLT-4 leukemia 66%
